# In PubChem BioAssay:
# “And” between values parts separate entries of the source, which are not always exact repeats. Equal entries are not always repeated. Inconclusive results are not listed. The source made the active and inactive calls. Unless noted, cut-off not given; nearly all actives show AC50 up to about 26 µM.
# Legend:
# [1] = growth inhibition of DIPG glioma cells, dose response, cell-based, SU-DIPG-IV, MIPE4.0, CellTiter-Glo, qHTS (AID 1347063; cut-off not given, nearly all actives have AC50 up to about 30 µM;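 further: compound exposure lasted 48 hours before the viability readout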); details: SU-DIPG-IV viability, CellTiter-Glo ATP luminescence
# [2] = growth inhibition of DIPG glioma cells, dose response, cell-based, SU-DIPG-XIII, MIPE5.0, CellTiter-Glo, qHTS (AID 1347064; cut-off not given, nearly all actives have AC50 up to about 23 µM;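 on AC50: cells exposed to compound for 48 hours before the viability read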); details: SU-DIPG-XIII viability, CellTiter-Glo ATP luminescence
# [3] = viability loss in pontine glioma line – cell-based, SU-DIPG-XXV, MIPE5.0, CellTiter-Glo, qHTS, dose response (AID 1347065); details: CellTiter-Glo ATP luminescence;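 further: cells exposed to compound for 48 hours before ATP readout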
# [4] = SU-DIPG-VI glioma cell viability, MIPE4.0 library, CellTiter-Glo luminescence, qHTS (AID 1347066; cut-off not given, nearly all actives have AC50 up to about 30 µM;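 further: cells exposed to compound for 48 hours before readout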); details: CellTiter-Glo ATP luminescence
# [5] = JHH-DIPG-1 glioma cell viability, MIPE5.0 library, CellTiter-Glo luminescence, qHTS (AID 1347067); details: JHH-DIPG-1 glioma viability, CellTiter-Glo ATP luminescence;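 further: cells exposed to compound for 48 hours before readout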
# [6] = hESC survival regulators, cell-based (AID 493140; call rule not given here;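 further: cells exposed to compounds for four days before counting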); details: human embryonic stem cell survival screen; stronger effect = higher value
# [7] = modifiers of HSF1 nuclear foci, imaging, Selleck Cancer Library (AID 1347162; in the data active means plate-normalised HSF1 focus index below about 0.46); details: human cells, at 10 µM; SSMD: measured here: HSF1 foci SSMD mean; cell count: measured here: cell number; plate-normalised HSF1 focus index: stronger effect = lower value
# [8] = phospholipid biosynthesis inhibitors in animal cells, primary screen, cell-based, LOPAC library, screen 4 (AID 1347384; call rule not given here); details: phospholipid biosynthesis inhibition screen, at 10 µM
# [9] = LFS_MB_P medulloblastoma growth inhibition, cell-based, chromothripsis tumors, cisplatin or BGB combos (AID 1671449; in the data active means inhibition above about 80%;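 further: cells exposed for 96 hours; 0% = vehicle DMSO and 100% = killing by high DMSO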); details: LFS_MB_P medulloblastoma cells
# [10] = HDN33 neuroblastoma growth inhibition, cell-based, chromothripsis tumors, cisplatin or BGB combos (AID 1671450; in the data active means inhibition above about 80%;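 further: cells exposed to compound for four days; 0% = vehicle DMSO and 100% = cell killing by high DMSO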); details: HDN33 neuroblastoma cells, stronger effect = higher value
# [11] = ICB984 medulloblastoma cell growth inhibition, synergistic combos for chromothripsis tumors, cisplatin or BGB combos (AID 1671451; call rule not given here;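 further: cells exposed for 96 hours before readout; 0% = vehicle DMSO and 100% = killing by high DMSO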); details: ICB984 medulloblastoma cells, drug combinations, stronger effect = higher value
# [12] = HTB85 osteosarcoma cell growth inhibition, synergistic combos for chromothripsis tumors, BGB or cisplatin IC20 combos (AID 1671453; in the data active means inhibition above about 80%;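 further: cells exposed for 96 hours before readout; 0% = vehicle DMSO and 100% = high DMSO killing control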); details: HTB85 osteosarcoma cells, drug combinations, stronger effect = higher value
# [13] = MDA-MB-436 breast carcinoma cell growth inhibition, synergistic combos for chromothripsis tumors, BGB or cisplatin combos (AID 1671458; call rule not given here;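 further: cells exposed for 96 hours; 0% = vehicle DMSO and 100% = killing by high DMSO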); details: MDA-MB-436 breast carcinoma growth inhibition, drug combinations, stronger effect = higher value
# [14] = growth inhibition of BT084 medulloblastoma cells, cell-based, ICGC_MB145, cisplatin and BGB IC40 combos (AID 1671461; in the data active means inhibition above about 80%;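 further: cells exposed to drugs for 96 hours; 0% = vehicle DMSO and 100% = high DMSO full killing control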); details: drug combinations, stronger effect = higher value
# [15] = growth inhibition of RCMB18 medulloblastoma cells, cell-based, cisplatin and BGB IC40 combos (AID 1671462; in the data active means inhibition above about 80%;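 further: cells exposed to compound for four days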); details: stronger effect = higher value
# [16] = growth inhibition of CRL1545 osteosarcoma cells, cell-based, cisplatin and BGB IC20 combos (AID 1671464; in the data active means inhibition above about 80%;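 further: cells exposed to compound for 96 hours before readout; 0% = vehicle DMSO and 100% = high DMSO killing control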); details: stronger effect = higher value
# [17] = circadian clock period modulators, cell-based, LOPAC library, luminescence reporter (AID 2774; call rule not given here;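 further: values are relative to mean of DMSO wells on each plate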); details: circadian reporter cells, at 7 µM, actives lie on both sides
# [18] = system: Hepatitis C virus NS3 helicase; assay: HCV NS3 helicase inhibitors, primary screen, biochemical, fluorescence polarization, LOPAC1280 library (AID 687035; in the data active means inhibition above about 37%); details: Purified HCV NS3 helicase, Cy5-dT15 ssDNA binding fluorescence polarization; stronger effect = higher value; concentration not given here
# [19] = Cy5 fluorescence quenching or enhancement artefacts, artefact control for HCV NS3 helicase inhibitor project, biochemical, LOPAC1280 (AID 687037; call rule not given here); details: Cy5-DNA-NS3h complex fluorescence interference counterscreen
# [20] = measured here: with BGB IC20 combination, at 0.5 µM
# [21] = measured here: with cisplatin IC20 combination, at 0.5 µM
smiles,measurement,setting,value
CCC(C)(Oc1ccc(C2(c3ccc(OC(C)(CC)C(=O)O)cc3)CCCCC2)cc1)C(=O)O (stereo not drawn),outcome,[1],inactive
same,outcome,[2],inactive
same,outcome,[3],inactive
same,outcome,[4],inactive
same,outcome,[5],inactive
CC1(COc2ccc(CC3SC(=O)NC3=O)cc2)CCCCC1 (stereo not drawn),survival,[6],117 (inactive)
O=c1[nH]c(=O)n([C@H]2C[C@H](O)[C@@H](CO)O2)cc1I,outcome,[1],inactive
same,outcome,[4],inactive
Clc1ccc(Nc2nnc(Cc3ccncc3)c3ccccc23)cc1,outcome,[2],inactive
same,AC50,[3],20.9 µM (active)
same,outcome,[4],inactive
same,AC50,[5],18.6 µM (active)
same,SSMD,[7],2.9
same,cell count,[7],7070
same,plate-normalised HSF1 focus index,[7],1.15 (inactive)
CC(C)C[C@H](NC(=O)[C@H](Cc1ccccc1)NC(=O)c1cnccn1)B(O)O,AC50,[1],0.00833 µM (active)
same,AC50,[3],0.00662 µM (active)
same,AC50,[4],0.0264 µM (active)
same,AC50,[5],0.0263 µM (active)
same,SSMD,[7],3.94
same,cell count,[7],7530
same,plate-normalised HSF1 focus index,[7],1.14 (inactive)
NS(=O)(=O)c1cc(Cl)c(Cl)c(S(N)(=O)=O)c1,survival,[6],2 (inactive)
same,outcome,[1],inactive
same,outcome,[3],inactive
same,outcome,[4],inactive
same,outcome,[5],inactive
CCN(CC)CCNC(=O)c1c(C)[nH]c(/C=C2\C(=O)Nc3ccc(F)cc32)c1C,AC50,[1],9.59 µM (active)
same,AC50,[2],7.42 µM (active)
same,AC50,[3],4.17 µM (active)
same,AC50,[4],21.5 µM (active)
same,AC50,[5],3.72 µM (active)
same,SSMD,[7],-0.842
same,cell count,[7],6750
same,plate-normalised HSF1 focus index,[7],0.967 (inactive)
same,outcome,[8],inactive
CCCCCOC(=O)Nc1nc(=O)n([C@@H]2O[C@H](C)[C@@H](O)[C@H]2O)cc1F,outcome,[1],inactive
same,outcome,[2],inactive
same,outcome,[4],inactive
same,outcome,[5],inactive
same,SSMD,[7],2.2
same,cell count,[7],7640
same,plate-normalised HSF1 focus index,[7],1.08 (inactive)
same,inhibition,"[9]; at 0.5 µM, stronger effect = higher value",1.4% (inactive) and -21.9% (inactive)
same,inhibition,"[9]; measured here: combination with BGB IC20, at 0.005 µM",-14.6% and -21.7%
same,inhibition,"[9]; measured here: combination with BGB IC40, at 0.005 µM",-20.4% and -20.9%
same,inhibition,"[9]; measured here: combination with BGB IC40, at 0.05 µM",-19.6% and -29%
same,inhibition,"[9]; measured here: combination with cisplatin, at 0.5 µM, stronger effect = higher value",-27.7% and -33.8%
same,inhibition,"[9]; measured here: combination with cisplatin, at 5 µM, stronger effect = higher value",-25.5% and -51.4%
same,inhibition,"[10]; BGB combo, at 5 µM",-43.4% and -24%
same,inhibition,[10]; at 0.5 µM,-46.5% (inactive) and -7.86% (inactive)
same,inhibition,"[10]; cisplatin combo, at 5 µM",-42.6% and -1.99%
same,inhibition,[10]; [20],-56.7% and -7.65%
same,inhibition,[10]; [21],-38% and 1.73%
same,inhibition,"[10]; single agent, at 5 µM",-49.4% and -2.05%
same,inhibition,"[11]; BGB IC20 combo, at 0.005 µM",4.24% and 4.65%
same,inhibition,"[11]; BGB IC40 combo, at 0.005 µM",-24.4% and -11%
same,inhibition,"[11]; BGB IC40 combo, at 0.05 µM",-29.4% and -22.1%
same,inhibition,[11]; at 0.5 µM,-39.5% (inactive) and -17.6% (inactive)
same,inhibition,"[11]; cisplatin combo, at 0.05 µM",-33% and -26.5%
same,inhibition,"[11]; cisplatin combo, at 0.5 µM",-46.4% and -4.14%
same,inhibition,"[11]; cisplatin combo, at 5 µM",-48.1% and -27.4%
same,inhibition,"[11]; measured here: 5 uM single agent, at 5 µM",-17.2% and -23.5%
same,inhibition,[12]; at 0.5 µM,-24.5% (inactive) and -10.3% (inactive)
same,inhibition,"[12]; measured here: with BGB IC20, at 0.5 µM",-20% and -11.5%
same,inhibition,"[12]; measured here: with BGB IC20, at 5 µM",-100% and -18.6%
same,inhibition,"[12]; measured here: with cisplatin IC20, at 0.5 µM",-35.2% and -21.3%
same,inhibition,"[12]; measured here: with cisplatin IC20, at 5 µM",-30% and -33.3%
same,inhibition,"[12]; single agent, at 5 µM",-21% and -4.05%
same,inhibition,[13]; at 0.5 µM,-36.5% (inactive) and -2.12% (inactive)
same,inhibition,"[13]; measured here: BGB combination, at 0.5 µM",-31.4% and -6.87%
same,inhibition,"[13]; measured here: BGB combination, at 5 µM",-29.8% and -7.46%
same,inhibition,"[13]; measured here: cisplatin combination, at 0.5 µM",-50.7% and -2.06%
same,inhibition,"[13]; measured here: cisplatin combination, at 5 µM",-40.9% and -28%
same,inhibition,[14]; at 0.5 µM,-20.5% (inactive) and -7.04% (inactive)
same,inhibition,"[14]; cisplatin combination, at 0.5 µM",-5.51% and -26.5%
same,inhibition,"[14]; cisplatin combination, at 5 µM",-19.4% and -8.1%
same,inhibition,"[14]; measured here: BGB IC40 combination 0.05 uM, at 0.05 µM",-7.71% and -17.1%
same,inhibition,"[14]; single agent, at 5 µM",-28.9% and -3.19%
same,inhibition,[15]; at 0.5 µM,-0.93% (inactive) and -5.48% (inactive)
same,inhibition,"[15]; cisplatin combo, at 5 µM",-35.1% and -36.1%
same,inhibition,"[15]; measured here: BGB IC40 combination, at 0.05 µM",-29.7% and -0.207%
same,inhibition,"[15]; measured here: combination with cisplatin, at 0.5 µM",-33.1% and 15.5%
same,inhibition,"[15]; single agent, at 5 µM",-11.2% and -19.2%
same,inhibition,[16]; at 0.5 µM,-52.6% (inactive) and -13.7% (inactive)
same,inhibition,[16]; [20],-42.3% and -20.5%
same,inhibition,[16]; [21],-61.3% and -12%
same,inhibition,"[16]; single agent, at 0.05 µM",-66.9% and -17.4%
same,inhibition,"[16]; single agent, at 5 µM",-52.4% and -6.48%
Nc1ccn(C2CO[C@H](CO)O2)c(=O)n1 (stereo partly drawn),outcome,[1],inactive
same,outcome,[2],inactive
same,outcome,[3],inactive
same,outcome,[4],inactive
same,outcome,[5],inactive
CC(C)OC(=O)C(C(=O)OC(C)C)=C1SC=CS1,outcome,[1],inactive
CCCCCCCCCCCCCCCC(=O)NCCO,period change,[17],0.19 h (inactive)
same,survival,[6],109 (inactive)
same,inhibition,[18],-7% (inactive)
same,fluorescence ratio (interference),[19],1 (inactive)
CNC(=O)c1cc(Oc2ccc(NC(=O)Nc3ccc(Cl)c(C(F)(F)F)c3)cc2)ccn1,AC50,[1],20.9 µM (active)
same,AC50,[3],10.5 µM (active)
same,AC50,[4],20.9 µM (active)
same,AC50,[5],4.17 µM (active)
same,SSMD,[7],0.678
same,cell count,[7],6960
same,plate-normalised HSF1 focus index,[7],1.05 (inactive)
CCOC(=O)[C@H](CCc1ccccc1)N[C@H]1CS[C@H](c2cccs2)CN(CC(=O)O)C1=O,AC50,[1],1.87 µM (active)
same,outcome,[2],inactive
same,outcome,[3],inactive
same,outcome,[4],inactive
same,outcome,[5],inactive
CS(=O)(=O)CCNCc1ccc(-c2ccc3ncnc(Nc4ccc(OCc5cccc(F)c5)c(Cl)c4)c3c2)o1,AC50,[1],11.8 µM (active)
same,AC50,[2],18.6 µM (active)
same,AC50,[3],13.2 µM (active)
same,AC50,[4],16.6 µM (active)
same,AC50,[5],20.9 µM (active)
COC(=O)C1=C(C)NC(C)=C(C(=O)OCCCN2CCC(c3ccccc3)(c3ccccc3)CC2)C1c1cccc([N+](=O)[O-])c1 (stereo not drawn),outcome,[1],inactive
same,AC50,[2],13.2 µM (active)
same,AC50,[3],8.33 µM (active)
same,outcome,[4],inactive
O=c1cc(O)c(Cl)c[nH]1,outcome,[2],inactive
same,outcome,[3],inactive
same,outcome,[4],inactive
same,outcome,[5],inactive
Cc1ccc(C(=O)c2cc(O)c(O)c([N+](=O)[O-])c2)cc1,outcome,[2],inactive
same,outcome,[3],inactive
same,outcome,[5],inactive
CNC(=O)c1ccccc1Sc1ccc2c(/C=C/c3ccccn3)n[nH]c2c1,AC50,[2],1.48 µM (active)
same,AC50,[3],1.18 µM (active)
same,AC50,[5],5.25 µM (active)
same,SSMD,[7],5.16
same,cell count,[7],7390
same,plate-normalised HSF1 focus index,[7],1.18 (inactive)
